Laboratory results: PubChem BioAssay AID1159580 (chemical genetic matrix, 2015)
Where “and” joins values, the source holds several entries; their conditions need not be identical. Equal values may be shown once. The whole screen tested about 5,500 compounds, of which about 2,000 (36%) were called active. About 18% were inconclusive and are not listed. No stated cut-off is given here; in the data, active means normalized growth mostly below about 0.91 (no sharp cut-off); inconclusive means no clear call, values can overlap the other calls; inactive means mostly above about 0.92. The list shows a part of the results.

Assay: chemical genetic growth profiling, strain panel (AID 1159580);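 further: tested at 20 µM; growth read once vehicle control cultures reached saturation at 30 °C; 1 = growth at the plate median or of vehicle wells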
Details: S. cerevisiae deletion strains, growth OD

Measured: normalized growth

CC(C)[N+](C)(CCOC(=O)C1c2ccccc2Oc2ccccc21)C(C)C
inactive: locus YAL013W, strain DEP1, stronger effect = lower value 1.01 | locus YAL021C, strain ccr4, stronger effect = lower value 1.01 | locus YAL026C, strain drs2, stronger effect = lower value 1.03 | locus YAL030W, strain snc1, stronger effect = lower value 1.02 | locus YAL040C, strain CLN3, stronger effect = lower value 1.01 | locus YBL061C, strain skt5, stronger effect = lower value 0.989 | locus YBR009C, strain hhf1, stronger effect = lower value 0.997 | locus YBR021W, strain FUR4, stronger effect = lower value 1.02 | locus YBR023C, strain chs3, stronger effect = lower value 1.02 | locus YBR171W, strain sec66, stronger effect = lower value 1.01 | locus YBR229C, strain ROT2, stronger effect = lower value 0.997 | locus YBR231C, strain swc5, stronger effect = lower value 1.01 | locus YBR279W, strain paf1, stronger effect = lower value 0.99 | locus YCL011C, strain gbp2, stronger effect = lower value 1.01 | locus YCL016C, strain dcc1, stronger effect = lower value 1.01 | locus YCL029C, strain bik1, stronger effect = lower value 1.01 | locus YCL061C, strain MRC1 (second series), stronger effect = lower value 1.01 | locus YCL069W, strain vba3, stronger effect = lower value 0.993 | locus YCR088W, strain abp1, stronger effect = lower value 1.01 | locus YDL005C, strain med2, stronger effect = lower value 1.02 | locus YDL035C, strain GPR1, stronger effect = lower value 1.01 | locus YDL040C, strain nat1, stronger effect = lower value 0.996 | locus YDL074C, strain BRE1, stronger effect = lower value 1.02 | locus YDL101C, strain DUN1, stronger effect = lower value 1 | locus YDL134C, strain PPH21, stronger effect = lower value 1 | locus YDL185W, strain tfp1, stronger effect = lower value 1 | locus YDL192W, strain arf1, stronger effect = lower value 1.01 | locus YDR001C, strain nth1, stronger effect = lower value 0.996 | locus YDR069C, strain doa4, stronger effect = lower value 1 | locus YDR101C, strain arx1, stronger effect = lower value 0.997 | locus YDR137W, strain rgp1, stronger effect = lower value 1.01 | locus YDR150W, strain NUM1, stronger effect = lower value 1.01 and 1 | locus YDR159W, strain sac3, stronger effect = lower value 0.987 | locus YDR162C, strain NBP2, stronger effect = lower value 1.02 | locus YDR195W, strain ref2 0.976 | locus YDR297W, strain sur2, stronger effect = lower value 0.999 | locus YDR318W, strain mcm21, stronger effect = lower value 1.01 | locus YDR334W, strain swr1, stronger effect = lower value 1 | locus YDR335W, strain msn5, stronger effect = lower value 1.01 | locus YDR363W, strain ESC2, stronger effect = lower value 1.05 | locus YDR388W, stronger effect = lower value 1.01 | locus YDR392W, strain spt3, stronger effect = lower value 0.98 | locus YDR502C, strain sam2, stronger effect = lower value 1 | locus YEL003W, strain gim4, stronger effect = lower value 1 | locus YEL037C, strain rad23, stronger effect = lower value 0.995 | locus YEL061C, strain CIN8 (second series), stronger effect = lower value 0.995 | locus YEL061C, strain CIN8, stronger effect = lower value 1.01 | locus YER002W, strain NOP16, stronger effect = lower value 1.02 | locus YER015W, strain faa2, stronger effect = lower value 1.01 | locus YER016W, strain bim1, stronger effect = lower value 1.01 | locus YER110C, stronger effect = lower value 1 | locus YER111C, strain swi4, stronger effect = lower value 0.993 | locus YER155C, strain BEM2 (second series), stronger effect = lower value 0.955 | locus YER155C, strain BEM2, stronger effect = lower value 1.01 | locus YER167W, strain BCK2, stronger effect = lower value 1.01 | locus YFR010W, strain ubp6, stronger effect = lower value 0.994 | locus YGL078C, strain dbp3, stronger effect = lower value 1.01 | locus YGL086W, strain mad1, stronger effect = lower value 0.998 | locus YGL167C, strain pmr1, stronger effect = lower value 0.997 | locus YGL173C, strain kem1, stronger effect = lower value 1 | locus YGL227W, strain vid30, stronger effect = lower value 1.02 | locus YGL240W, strain doc1, stronger effect = lower value 0.983 | locus YGL248W, strain PDE1, stronger effect = lower value 0.997 | locus YGL253W, strain hxk2, stronger effect = lower value 1.02 | locus YGR078C, strain PAC10, stronger effect = lower value 1 and 1.01 | locus YGR135W, strain pre9, stronger effect = lower value 1.01 | locus YGR229C, strain SMI1, stronger effect = lower value 1.02 | locus YGR252W, strain gcn5, stronger effect = lower value 0.956 | locus YHR013C, strain ard1, stronger effect = lower value 1.04 | locus YHR027C, strain rpn1, stronger effect = lower value 1.01 | locus YHR030C, strain SLT2, stronger effect = lower value 1 and 1.05 | locus YHR079C, strain IRE1 (second series), stronger effect = lower value 1.01 | locus YHR079C, strain IRE1, stronger effect = lower value 1.05 | locus YHR094C, strain hxt1, stronger effect = lower value 1 | locus YHR129C, strain ARP1, stronger effect = lower value 1 | locus YHR142W, strain chs7, stronger effect = lower value 0.994 | locus YHR200W, strain rpn10, stronger effect = lower value 1.01 | locus YIL066C, strain RNR3, stronger effect = lower value 1.01 | locus YIL073C, strain SPO22, stronger effect = lower value 1.03 | locus YIL125W, strain kgd1, stronger effect = lower value 1.01 | locus YIR030C, strain dcg1, stronger effect = lower value 1.01 | locus YJL092W, strain hpr5, stronger effect = lower value 1 | locus YJL095W, strain BCK1 (second series), stronger effect = lower value 1.01 | locus YJL095W, strain BCK1, stronger effect = lower value 0.996 and 1.01 | locus YJL115W, strain asf1, stronger effect = lower value 1 | locus YJL129C, strain trk1, stronger effect = lower value 1.01 | locus YJL134W, strain LCB3, stronger effect = lower value 1.01 | locus YJL154C, strain vps35, stronger effect = lower value 1.01 | locus YJL164C, strain tpk1, stronger effect = lower value 0.995 | locus YJL166W, strain qcr8, stronger effect = lower value 0.98 | locus YJL168C, strain set2, stronger effect = lower value 1 | locus YJL187C, strain SWE1 (second series), stronger effect = lower value 1 | locus YJR043C, strain POL32, stronger effect = lower value 1 | locus YJR066W, strain TOR1, stronger effect = lower value 0.985
